Test results: PubChem BioAssay AID588852 (The Scripps Research Institute Molecular Screening Center, 2011)
The campaign covered roughly 360,000 compounds. About 4,600 (1.3%) were called active.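 How the source made its calls: active means percent inhibition above its own plate's cutoff, namely the mean of that plate's compound wells plus 3 SD; inactive means the rest.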 The full list was thinned out, with actives kept by preference.

target: Muscarinic acetylcholine receptor M1 (Homo sapiens) (UniProt P11229); experiment: human M1 muscarinic receptor antagonists, primary screen, CHO-K1 cells, Fluo-8 calcium fluorescence, 1536-well (AID 588852); settings: CHO-K1 hM1, Fluo-8 calcium fluorescence, ACh EC80 antagonist; at 3 µM; active compounds read high;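 further: peak over basal fluorescence ratio during 140 s after agonist addition; 0% = ACh EC80 plus DMSO and 100% = DMSO alone without agonist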
Sequence (P11229 whole entry, looked up): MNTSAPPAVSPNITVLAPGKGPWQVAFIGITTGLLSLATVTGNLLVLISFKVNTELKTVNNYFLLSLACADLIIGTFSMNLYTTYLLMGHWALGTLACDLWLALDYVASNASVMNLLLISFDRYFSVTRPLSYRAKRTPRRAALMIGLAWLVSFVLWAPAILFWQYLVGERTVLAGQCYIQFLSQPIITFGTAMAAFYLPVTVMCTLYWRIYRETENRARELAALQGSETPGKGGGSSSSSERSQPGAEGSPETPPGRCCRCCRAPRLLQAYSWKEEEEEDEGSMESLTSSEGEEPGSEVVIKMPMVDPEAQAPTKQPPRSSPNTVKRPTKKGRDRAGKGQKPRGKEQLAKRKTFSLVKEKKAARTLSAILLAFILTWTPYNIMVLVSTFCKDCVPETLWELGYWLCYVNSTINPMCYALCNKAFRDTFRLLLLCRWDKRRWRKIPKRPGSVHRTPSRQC

inhibition, active:
CN(Cc1cccnc1)C(=O)c1cc(COc2ccc3ncccc3c2)on1 50%
Nc1c(C(=O)c2cccs2)sc2nsc(SCCN3CCCCC3)c12 44.1%
Oc1ccccc1N1CCN(c2ncnc3sc(-c4ccccc4)cc23)CC1 25.7%
O=C(CN1CCCCCC1)Nc1ccc(S(=O)(=O)N2CCCCC2)cc1 33.1%
CN(C)CCCO/N=C(\c1ccccc1)c1ccncc1 34.6%
COc1ccc(-c2cc(C(=O)N(C)CC(=O)Nc3ccccc3Cl)c3ccccc3n2)cc1OC 21%
CCn1ccnc1CN(C)C(=O)c1ccc2nc(Cc3ccc(OC)cc3)oc2c1 56.1%
CC(NC(=O)COc1cccnc1[N+](=O)[O-])c1ccc(Cl)cc1Cl (stereo unspecified) 42.6%
O=C(Nc1ccc2ccccc2c1)Nc1ccc2snnc2c1 32.8%
CCCCCn1c(=O)[nH]c2cc(C(=O)NCCCN3CCCCC3C)ccc2c1=O (stereo unspecified) 27.5%
O=C(Cc1ccc(Cl)cc1)NC(=S)Nc1ccccc1O 64.7%
Cn1c2ccccc2c2c(C(=O)N3CCN(c4ccc(F)cc4)CC3)cn(C3CCCC3)c(=O)c21 29.7%
Cc1ccccc1C(OCCN(C)C)C1CCCCC1 (stereo unspecified) 99.8%
CC(=O)Nc1ccc(-c2csc(NC(=O)Nc3ccccc3)n2)cc1 38.3%
Cc1ccc(O)c(NC(=S)NC(=O)COc2ccc(Br)cc2)c1 34.7%
C#CC(CCN1CCCCC1)(OC)c1ccccc1 (stereo unspecified) 93.9%
CCOC(=O)N1CCN(C(=O)c2ccc3c(=O)n(CCc4ccc(OC)c(OC)c4)c(=O)[nH]c3c2)CC1 62.3%

inhibition, inactive:
O=C(CN1C(=O)/C(=C\c2ccc(C(F)(F)F)cc2)Sc2ccccc21)NCc1ccco1 13.9%
CCCN1C2CCCC1CC(NC(=O)c1cccc(OC)c1)C2 (stereo unspecified) -14.2%
CC(C)Oc1cc(F)ccc1-c1cc(C(=O)Nc2ccc(F)cc2)[nH]n1 5.41%
Nn1c(SCC(=O)Nc2nccs2)nncc1=O 11.7%
COc1ccc(OC)c(C2C3=C(N=c4s/c(=C\c5cccc(O)c5)c(=O)n42)c2ccccc2CC3)c1 (stereo unspecified) -14.9%
CNS(=O)(=O)c1ccc(N2CCCC2=O)c([N+](=O)[O-])c1 -23.5%
CN(CCO)C(=O)c1nc[nH]c1C(=O)N(C)Cc1ccccc1 -4.9%
COc1cc(-c2nc(S(=O)(=O)c3ccc(Cl)cc3)c(N(C)C)o2)cc(OC)c1OC -1.63%
CC(=O)c1c(C)[nH]c(C(=O)COC(=O)c2cccs2)c1C 10.1%
CC(=O)Nc1ccc(NC(=O)[C@@H](NC(=O)c2cccc(C)c2)C(C)C)cc1 -11.7%
O=C(NCC(=O)N(CC1CCCO1)C(C(=O)NC1CCCCC1)c1ccccc1)c1ccco1 (stereo unspecified) -7.84%
CCCNC(=S)NC1CC2CCCC(C1)N2CC(C)C (stereo unspecified) 29.5%
COc1ccc(NC(=O)N2CCC(Cc3ccccc3)CC2)cc1 -2.81%
O=C(c1cc(Cl)cc(Cl)c1)N1CCC(=O)N(C(COCc2ccccc2)Cc2ccccc2)CC1 (stereo unspecified) 7.3%
CC1CCCCN1CCCNC(=O)Cn1ncc2c([nH]c3ccccc32)c1=O (stereo unspecified) 3.02%
CCNC(=O)COC(=O)/C=C/c1c(C)nn(Cc2cccc(OC)c2)c1Cl -14.4%
CC(=O)N1CCN(Cc2cc(=O)oc3cc(C)ccc23)CC1 -6.95%
COc1ccc(NC(=O)C(CC(C)C)NC(=O)C2CCC(C)CC2)cc1 (stereo unspecified) 0.68%
Cc1ccc(CN2C(=O)N/C(=C/c3cc(C)n(-c4ccccn4)c3C)C2=O)cc1 -1.22%
O=C(NCc1ccccc1Cl)C1CCN(c2ncnc3c2nc2n3CCCCC2)CC1 -5.23%
Clc1ccccc1Nc1nc(NCc2cccs2)nc2ccsc12 7.85%
Cc1cccc(-n2ncc3c(=O)[nH]c(SCC(=O)Nc4cc(C)on4)nc32)c1 -7.77%
Cc1cccc(C(=O)OC(C)CN2CCN(C)CC2)c1 (stereo unspecified) -1.32%
Cn1c(=O)n(C)c2cc(S(=O)(=O)Nc3ccc(F)cc3)ccc21 0.75%
Cc1cc(C)cc(OCC(=O)OCC(=O)NC2CCCC2)c1 5.15%
Cc1ccc(CN2CC(N3CCC(Cc4ccccc4)CC3)CS2(=O)=O)cc1 (stereo unspecified) -11.4%
Cc1ccc(S(=O)(=O)N2CCOCC2)cc1C(=O)OC1CCCCC1=O (stereo unspecified) 0.72%
Cc1cc(C)cc(C(=O)NCCN2CCOCC2)c1 -11.1%
Cc1ccc(S(=O)(=O)N2CCN(C)CC2)cc1 -16.6%
Cc1ccc(-c2c3c(=O)n(C)c(=O)n(C)c3cn2-c2ccccc2O)cc1 7.07%
O=[N+]([O-])c1ccc(CN2CC(N3CC=CC3)CS2(=O)=O)cc1 (stereo unspecified) 7.78%
COc1ccc(CN(CC(=O)NC2CCCC2)C(=O)CCC(=O)Nc2cc(C)on2)cc1 -0.71%
O=C(COc1ccccc1F)Nc1nc(-c2ccccn2)cs1 -7.13%
COc1cccc(CNC(=O)CCC2CCCN(Cc3ccc(OC(F)F)cc3)C2)c1 (stereo unspecified) 20.6%
O=C1CCCC2=C1C(c1cccs1)n1nc(SCc3ccccc3)nc1N2 (stereo unspecified) -6.44%
COc1ccc(CCNC(=O)COC(=O)Cc2cc(OC)c(OC)c(OC)c2)cc1 -5.89%
CCCCc1nc2ccc(F)cc2cc1C -6.44%
CCOc1ccc(NC(=O)CN(C)C(=O)c2cccc(S(=O)(=O)N3CCCC3)c2)cc1OCC 7.19%
Cc1ccccc1N(C(=O)CNC(=O)c1cccs1)C(C(=O)NC1CCCC1)c1ccncc1 (stereo unspecified) -4.08%
COc1ccc(-c2cc(C(=O)NCCCN3CCCC3=O)c3ccccc3n2)cc1OC 19.9%
CCOC1=C2[C@H]([C@H]3C(=O)N(c4ccccc4)C(=O)[C@H]3C1)[C@@H](c1ccccc1)N(S(=O)(=O)c1ccc(C)cc1)[C@H]2c1ccccc1 -3.55%
CN(CCOc1ccccc1)Cc1nc2cc(Cl)ccc2c(=O)[nH]1 -3.58%
C[C@@H](C(=O)Nc1ccc2ccccc2c1)[C@@H]1C[C@@]1(C)[C@@H](NC(=O)c1cccnc1)c1ccccc1 -3.75%
N/C(=N\OC(=O)Nc1ccccc1)c1ccno1 -25%
COc1ccc(-c2cc(NC=O)c3ncc(-c4cc(OC)c(OC)c(OC)c4)n3c2)c(OC)c1 5.71%
Cc1ccc2c(Cl)c(C(=O)NCCCn3ccnc3)sc2c1 -10.2%
COc1ccc(-c2cc(C(=O)n3cnc4ccccc43)c3ccccc3n2)cc1 -11.1%
CN(Cc1ccc(C(F)(F)F)cc1)C(=O)[C@H]1O[C@@H](n2cnc3c(N)ncnc32)[C@H](O)[C@@H]1O -26%
Cc1cc(C)n2nc(C(=O)OCC(=O)N(CCC#N)c3ccc(F)cc3)nc2n1 -14.2%
COc1ccc(OC)c(Cc2cnc3nc(N)nc(N)c3c2C)c1 -0.49%
CCCOc1ccc(F)cc1-c1cc(C(=O)NCc2ccc(F)cc2)[nH]n1 1.58%
COCc1cc(=O)[nH]c(-c2ccc(C(F)(F)F)cc2)n1 -16.9%
CC(CN1CCCCC1)c1ccccc1 (stereo unspecified) -23.4%
CN(Cc1ccccc1)C(=O)COc1ccccc1 1.72%
Cc1nc(-c2ccc(F)cc2)c(CC(=O)Nc2cccc(S(=O)(=O)N3CCOCC3)c2)s1 0.85%
O=[N+]([O-])c1ccc(CN2CC(N3CCC(c4ccccc4)CC3)CS2(=O)=O)cc1 (stereo unspecified) 7.07%
Cc1c(C(=O)OC(C)C)sc(NC(=O)c2cccnc2)c1C#N -3.46%
Cc1cccc(NS(=O)(=O)c2ccc([N+](=O)[O-])cc2)n1 -16.4%
O=C(Nc1ccc(S(=O)(=O)N2CCCCC2)cc1)C1CC(=O)N(c2ccc(F)cc2)C1 (stereo unspecified) -6.03%
Cc1ccc(C(=O)OCC(=O)N2CCCCCC2)cc1S(=O)(=O)N1CCOCC1 -0.5%
Cc1ccc(NC(=O)CN2CCc3ccccc3C2)cc1C -11%
CC(C)c1ccc2oc(=O)cc(CN3CCN(Cc4ccccc4)CC3)c2c1 -7.34%
Cc1cc(OCC(=O)NC2CCN(C)CC2)ccc1[N+](=O)[O-] -1.71%
O=C(CSc1nc2nccnc2c(=O)n1Cc1cccs1)Nc1ccccc1F 9.12%
O=S(=O)(Cc1nnnn1-c1ccc(Br)cc1)c1ccc(F)cc1 -2.5%
CCCN1CNC(=S)N(CCc2ccccc2)C1 -6.28%
Cc1ccc(-c2nc3ccc(Br)cn3c2Cc2ccccc2C(F)(F)F)cc1 -2.72%
CC1(C)Cc2c(cnn2-c2cccc(F)c2)C(NC(=O)c2cc[n+]([O-])cc2)C1 (stereo unspecified) 9.23%
NCCCCC(C(=O)O)N(C(=O)OCc1ccccc1)C(=O)OCc1ccccc1 (stereo unspecified) 2.44%
Nc1ncnc2c1ncn2[C@@H]1O[C@H](C(=O)NS(=O)(=O)c2c(Cl)nc3sccn23)[C@@H](O)[C@H]1O -32.1%
COc1ccc([N+](=O)[O-])cc1C1NN=C(c2cccc3ccccc23)S1 (stereo unspecified) -11%
CCc1nc2c(OCc3cccc(OC)c3)cccn2c1N(C)C(=O)C(C)C 5.18%
CCN1CCN(CCCCOc2ccccc2F)CC1 -2.84%
CCC1C(=O)NCCN1C(=O)c1ccc2nc(Cc3ccc(OC)cc3)oc2c1 (stereo unspecified) -5.11%
